Compounds without any hit were thinned out: in the full panel of roughly 83,000, 20% have a hit.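 Step 1: grow cells in 96-well plates. Step 2: add test compound at a single concentration. Step 3: incubate 48 h. Step 4: record percent growth.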 Calls of active or inactive are those of the source.
These molecules were tested on IGROV1 ovarian (assay: NCI-60 one-dose screen, 48 h (100 = growth as untreated, 0 = no growth, -100 = all killed)). Settings: 10 µM unless noted.
Procedure: Growth inhibition of the IGROV1 human tumor cell line is measured as a screen for anti-cancer activity. Cells are grown in 96 well plates and exposed to the test compound for 48 hours. Compounds are tested at a single concentration, which is 10^-5 M for most compounds. The reported endpoint is percent growth (GI% or GIPRCNT), where numbers from 0 - 100% represent growth inhibition, and numbers from -100% - 0 represent cell death. For example, a value of 40 represents 60% growth inhibition. A value of 0 means no net growth occurred over the course of the experiment. A value of -40 indicates 40% of cells at the beginning of the experiment died by the end of the experiment. A value of -100 means all cells are dead at the end of the experiment.
NCI-60 Human Tumor Cell Lines Screen was performed using the standard one-dose NCI protocol, which is described in more detail at https://dtp.cancer.gov/discovery_development/nci-60/default.htm.
Compounds with GIPRCNT values below 10 were considered active. Activity score was based on GIPRCNT using the following formula: […]
Score is 0 for GIPRCNT values of 100 or above, 50 for GIPRCNT values of 0, and 100 for GIPRCNT values of -100.
For O=C(CCc1nc(-c2cccc(Cl)c2)no1)Nc1ccccn1, the growth was 90.4% (inactive).
COC1=CC(c2ccc[nH]2)=N/C1=C\c1[nH]c(C)c(C(=O)OCCn2cc(CCC[C@@H]3Cc4cc(O)ccc4C4CC[C@]5(C)[C@@H](O)CC[C@H]5C43)nn2)c1C (stereo not given in full) was tested, and the growth was 95.7% (inactive).
Cc1ccc(/C(=N\N=C(N)N)c2ccccc2)cc1 was tested, and the growth was -0.836% (active).
For O=C(NCc1cn(Cc2cccc(Oc3ccccc3)c2)nn1)c1cccnc1NCc1ccc(Cl)cc1, the growth was 60.1% (inactive).
In the case of Oc1[nH]c2ccccc2c1/C=c1/cc2c(c(-c3ccc(F)cc3)n1)=Nc1ccccc1-2, the growth is reported as -7.94% (active).
For N#Cc1c(-c2ccc(C(F)(F)F)cc2)cc(N2CC(O)C2)n2c1nc1ccccc12, the growth was 60.9% (inactive).
For c1ccc2c(c1)nc(-n1ccnc1)c1nc3ccccc3n12, the growth was 52.5% (inactive).
With C(=C\c1nc2ccccc2[nH]1)/c1nc2ccccc2[nH]1 the growth was 93.1% (inactive).
For COc1ccc(Cn2cnc3cc(C(=O)Nc4cccc5ccccc45)ccc32)c(OC)c1, the growth was 14.7% [30 µM] (inactive).
For Nc1ccc(-c2cc3c(Nc4ccc(OCc5cccc(F)c5)c(Cl)c4)ncnc3s2)cc1, the growth was 38.2% (inactive).
With COc1cc(CNC(=O)/C=C/C=C/c2ccc3c(c2)OCO3)ccc1OCc1cn(-c2ccc(Cl)c(Cl)c2)nn1 the growth was 6.63% (active).
O=S(=O)(Nc1ccsc1-c1nc(-c2ccccc2)no1)c1cc(Cl)cc(Cl)c1 was tested, and the growth was 100% (inactive).
O=C(O)c1ccc(CO)o1 was tested, and the growth was 109% (inactive).
In the case of O=C1CCC(N2C(=O)c3cccc(NCCCC4CCN(CCNC(=O)c5cc6c(o5)C(=O)c5ccccc5C6=O)CC4)c3C2=O)C(=O)N1 (stereo not given), the growth is reported as -50.3% (active).
With O=C1CSC(c2ccc(O)cc2)N1c1nnc(Cn2cnnc2)o1 (stereo not given) the growth was 104% (inactive).
With C=C(C=O)[C@@H]1CC=C(C=O)CC1 the growth was -24.5% (active).
For CCOC(=O)C(=CNc1ccccc1[N+](=O)[O-])C(=O)OCC, the growth was 107% (inactive).
In the case of Cc1c2c(cn1Cc1ccccc1)CCc1cn[nH]c1-2, the growth is reported as 84.5% (inactive).
With COc1ccc(-c2cncnc2N)cc1OC the growth was 111% (inactive).
Cn1cc(Nc2nccc(-c3ccc(N4CCCC4)c(C#N)c3)n2)cn1 was tested, and the growth was 25.3% (inactive).
With CCN(CC)CCOC(=O)Nc1ccccc1Cl the growth was 101% (inactive).
Clc1cnc(Nc2ccc(OCCN3CCCC3)cc2)nc1NCc1ccco1 was tested, and the growth was 15.7% (inactive).
With CN(C)c1ccc2cc(-c3ccc(Cl)c(Cl)c3)c(N)nc2c1 the growth was 42% (inactive).
In the case of CCOC(=O)c1sc(-c2ccc(OS(=O)(=O)c3ccc(C(C)(C)C)cc3)c(C=O)c2)nc1C, the growth is reported as 32% (inactive).
In the case of COc1ccc(/C(C)=N/NS(=O)(=O)c2ccc(C)cc2)cc1OC, the growth is reported as 114% (inactive).
N#Cc1cnn2c(-c3ccc(Cl)cc3)nc(NCCc3ccccc3)nc12 was tested, and the growth was 83.4% (inactive).
In the case of C=C1c2c(C)nn(-c3ccc(O)cc3)c2N(C)C23C[C@@H]1C1(C)c4c(C)nn(-c5ccc(O)cc5)c4N(C)C(C)(C[C@H]12)C3 (stereo not given in full), the growth is reported as 63.2% (inactive).
With O=C1Nc2ccccc2/C1=N/N=C/c1c[nH]c2ccccc12 the growth was 35.7% (inactive).
Cc1ccc2c(n1)C(=O)C(Oc1ccc(F)cc1)=CC2=O was tested, and the growth was 109% (inactive).
With CCCCNC(=O)c1cc(NCc2cc(O)ccc2O)ccc1O the growth was 98.4% (inactive).
With O=C1N/C(=N/O)S/C1=C/c1cn(-c2ccccc2)nc1-c1ccccc1 the growth was 77.4% (inactive).
In the case of COc1ccc(-c2nc3ncccn3c2/C=C/C(=O)c2cc(OC)c(OC)c(OC)c2)cc1, the growth is reported as 17.2% (inactive).
For COc1ccc(/C=C(\C#N)n2nnc3ccccc32)cc1, the growth was 7.84% (active).
Fc1ccc(Nc2nc3nonc3nc2Nc2ccc(F)cc2)cc1 was tested, and the growth was 32.6% (inactive).
COc1ccc(NC(=O)c2cccc(-c3cc(=O)c4c(O)c(OC)c(OC)cc4o3)c2)cc1 was tested, and the growth was 95.1% (inactive).
In the case of O=C1C=CC(=Nc2cc(Br)c(O)c(Br)c2)C=C1, the growth is reported as 72.1% (inactive).
For Cc1cn(C2CCCCC2)c(=O)[nH]c1=O, the growth was 126% (inactive).
CCCCOc1ccc(NC(=O)n2nc(N=NN(C)C)c3ccc(Cl)cc32)cc1 was tested, and the growth was 82.8% (inactive).
COc1cc(/C=C/C(=O)c2ccc(Nc3nc(Nc4ccccc4)nc(Nc4ccc(Cl)cc4)n3)cc2)cc(OC)c1OC was tested, and the growth was 54.8% (inactive).
With N=C(N)c1ccc(-c2ccc(/C=C/c3ccccc3)s2)cc1 the growth was -62.6% (active).
